Test results from PubChem BioAssay (NCATS).
“And” between values parts separate entries of the source, which are not always exact repeats. Equal entries are not always repeated. Records with an inconclusive call do not appear. The source holds several records for some structures; these can differ, active in one and inactive in another. Unmarked numbers belong to inactive results. The source made the active and inactive calls. The call rests on the fitted dose curve; in most records, active means well fitted cell-killing curve with a large enough effect; inconclusive means small, poorly fitted or top-dose-only effect, or effect the other way; inactive means no such curve, though single readings can be large or run the other way.
Potency means the concentration at half of the fitted maximal effect.

Experiment: Viability qHTS for spleen associated tyrosine kinase inhibitor (SYKi) naive MV4-11 cells (AID 1963823); further: nearly all actives have a fitted effect of over 40% in size
Conditions: MV4-11 AML viability, CellTiter-Glo luminescence, 72 h; series mostly up to 45 µM; viability (% of control): at the top concentration
Description: Department of Medicine, Hematology/Oncology
University Hospital Frankfurt, Germany.
Trials have shown promising clinical activity of the selective SYK inhibitor entospletinib in patients with high expressing HOXA9/MEIS1 acute leukemias. As the development of resistance mechanisms is a common problem in the use of targeted drugs, we performed a chemical library screen to identify drug sensitivities in SYK inhibitor resistant AML cells. […] Glucocorticoids are potent immunosuppressants which work in part by inhibiting the transcription of cytokine genes.
Described herein is a viability screen to look for activity in the SYK inhibitor naive cell line against four NCATS compound libraries (MIPE 5.0, NPC, NPACT, and Kinase) totaling 11372 compounds. Active hits were reacquired for confirmation and further secondary assay testing.
SEQUENCE No. (e.g., 1, 2, 3, etc.); […] (e.g., Cells, Incubation, Reagent, etc.); VALUE; DESCRIPTION.
1; Media; 2uL; white, solid-bottom Corning assay plate.
2; Compounds; 23nL; Echo acoustic dispenser.
3; Cell; 5uL; 500 cells per well.
4: Incubation; 72hr; 37 C, 5% CO2, 95% humidity.
5; Reagent; 3uL; CellTiter-Glo reagent (Promega).
6; Incubation; 10min; room temperature.
7; Detection; Luminescence; ViewLux plate reader (PerkinElmer).
NOTES (numbers refer to Sequence numbers above
1. Quantitative high-throughput screening (qHTS) of small molecule compounds was conducted on naive SYKi MV4-11 cell line.
2. Twenty-three nanoliter of small molecule compounds were added to each assay plates using the Echo acoustic dispenser (Beckman Coulter).
3. Cells were seeded into the assay plates at a final density of 500 cells in 5uL of media per well using the Multi-drop Combi dispenser.
4. Plates were covered with stainless steel gasketed lids and incubated for 72 hours at standard cell culture conditions.
5. Viability was assessed by adding 3uL of CellTiter-Glo detection reagent (Promega).
6. Plates were covered with gasket lids and incubated for 10 minutes at room temperature.
7. Luminescence was measured on a ViewLux plate reader (PerkinElmer).
For `CCOCc1cc(OC)c(-c2ccc(C[C@H](NC(=O)c3c(F)cccc3F)C(=O)O)cc2)c(OC)c1`, the “viability (% of control)” value was 76.7%.
In the case of `CCn1cc(C(=O)O)c(=O)c2cnc(N3CCCC3)nc21`, the viability (% of control) is reported as 74.1% [at 9.25 µM].
In the case of `COc1ccc(-c2cnc3ccc(NCc4ccc(S(N)(=O)=O)cc4)nn23)cc1OC`, the Potency is reported as 0.92 µM (active).
In the case of `C=CCc1ccc(O[C@@H]2O[C@H](CO[C@@H]3O[C@@H](C)[C@H](O)[C@@H](O)[C@H]3O)[C@@H](O)[C@H](O)[C@H]2O)cc1`, the “viability (% of control)” value is reported as 85.3% [at 17.3 µM].
For `C[C@@H](O[C@H]1OCCN(Cc2n[nH]nc2CN(C)C)[C@H]1c1ccc(F)cc1)c1cc(C(F)(F)F)cc(C(F)(F)F)c1`, the Potency was 10.3 µM (active).
For `C=C1CCC[C@]2(C)CC/C(=C(/CO)C(=O)OC)C[C@@H]12`, the Potency was 20.6 µM (active).
With `CCn1c(-c2nonc2N)nc2cnc(Oc3cccc(NC(=O)c4ccc(OCCN5CCOCC5)cc4)c3)cc21` the Potency was 517 nM (active) and 934 nM (active).
In the case of `CC(C)c1cc(CNc2nc(Nc3cc(C4CC4)[nH]n3)cc(N3CCN(C)CC3)n2)on1`, the Potency is reported as 0.0259 µM (active).
For `Nc1ncnc2c1nc(Cl)n2[C@@H]1O[C@H](CO)[C@@H](O)[C@@H]1O`, the Potency was 2.35 µM (active).
With `C=C1CC[C@@H]2C(C)(C)CCC[C@@]2(C)[C@@H]1CC/C(=C/C(=O)OC)COC(C)=O` the “viability (% of control)” value was 60.7%.
For `Nc1cc(-c2ccncc2)c[nH]c1=O`, the “viability (% of control)” value was 98.5%.
For `CCCCOCCOC(=O)c1cccnc1`, the “viability (% of control)” value was 59.4%.
In the case of `CCOC(=O)n1ccn(C)c1=S`, the “viability (% of control)” value is reported as 46%.
With `C=C1C(=O)O[C@@H]2CC(C)=C([C@@H](C)CCCOC(C)=O)[C@@H](O)[C@H]12` the “viability (% of control)” value was 71.7%.
In the case of `CC(C)n1c(/C=C/[C@H](O)C[C@H](O)CC(=O)O)c(-c2ccc(F)cc2)c2ccccc21`, the Potency is reported as 2.63 µM (active).
For `NC(=O)N1CCC(CC(=O)N2CCC([C@H]3c4ncc(Br)cc4CCc4cc(Cl)cc(Br)c43)CC2)CC1`, the Potency was 5.9 µM (active).
For `CC(=O)N[C@@H](CCC(N)=O)C(=O)O`, the “viability (% of control)” value was 82.2%.
In the case of `CC1CC(O)C2(C)C(C(=O)O)=CCCC2C1(C)CCc1ccoc1` (stereo not given), the “viability (% of control)” value is reported as 59.8%.
With `Cc1[nH]c(/C=C2\C(=O)Nc3ccc(F)cc32)c(C)c1C(=O)NCCN1CCCC1` the Potency was 51.7 nM (active) and 14.4 nM (active).
With `CC[C@H](Nc1ncnc2nc[nH]c12)c1nc2cccc(F)c2c(=O)n1-c1ccccc1` the Potency was 0.332 µM (active) and the viability (% of control) was 57.2% [at 9.25 µM].
`COc1ccc(/C=C/C(=O)O[C@@H]2[C@@H](O[C@@H]3O[C@H](CO)[C@@H](O)[C@H](O)[C@H]3O)[C@@H](O)[C@H](O[C@H]3C4C=CO[C@@H](O[C@@H]5O[C@H](CO)[C@@H](O)[C@H](O)[C@H]5O)C4[C@@]4(CO)O[C@@H]34)O[C@H]2C)cc1` (stereo not given in full) showed a viability (% of control) of 75.2% [at 9.25 µM].
For `CCN(CCCOc1ccc2c(Nc3cc(CC(=O)Nc4cccc(F)c4)[nH]n3)ncnc2c1)CCOP(=O)(O)O`, the Potency was 23.1 nM (active) and 186 nM (active).
For `Cn1c(NCCN(CCO)CCCc2ccc([N+](=O)[O-])cc2)cc(=O)n(C)c1=O`, the Potency was “inactive”.
With `CC1(C)CC[C@]2(C(=O)O)CC[C@]3(C)C(=CCC4[C@@]5(C)CC[C@H](O[C@@H]6O[C@H](C(=O)O)[C@@H](O)[C@H](O)[C@H]6O)C(C)(CO)C5CC[C@]43C)C2C1` (stereo not given in full) the “viability (% of control)” value was 77.5% [at 17.3 µM].
With `Cc1ccsc1C(=CCCN1CCC[C@@H](C(=O)O)C1)c1sccc1C` the “viability (% of control)” value was 45.1%.
Work on `NC(=O)[C@H](Cc1ccccc1)NC(=O)[C@H](CCCN=C(N)N)NC(=O)C12CC3CC(CC(C3)C1)C2` yielded a viability (% of control) of 88.8% [at 9.25 µM].
In the case of `COC(=O)N1CC2(CC2)C[C@H](C(=O)NO)[C@H]1C(=O)N1CCN(c2ccccc2)CC1`, the “viability (% of control)” value is reported as 73%.
In the case of `COC(=O)CCc1ccc(OCC(O)CNC(C)C)cc1` (stereo not given), the “viability (% of control)” value is reported as 93.8%.
In the case of `C=C1CC[C@@H]2[C@](C)(CO[C@@H]3O[C@H](CO)[C@@H](O)[C@H](O)[C@H]3O)CCC[C@@]2(C)[C@@H]1CCC1=CCOC1=O`, the “viability (% of control)” value is reported as 70.1% [at 17.3 µM].
With `N#Cc1ccc(C2CCCc3cncn32)cc1` (stereo not given) the “viability (% of control)” value was 80.2% [at 17.3 µM].
With `CNC(=O)[C@@H](c1ccccc1)N1CCc2cc(OC)c(OC)cc2[C@@H]1CCc1ccc(C(F)(F)F)cc1` the Potency was 20.6 µM (active).
For `Nc1cccc(-c2cc3c(Oc4cccc(O)c4)ncnc3[nH]2)c1`, the Potency was 1.66 µM (active).
For `Cc1ccc(-n2c(C)cc(-c3nnc4n3CCCCC4)c2C)cc1`, the Potency was 8.33 µM (active).
In the case of `C[C@@H]1C(=O)OC2[C@H](O)[C@]34[C@H]5C[C@@H](C(C)(C)C)[C@]36[C@@H](OC(=O)[C@@H]6O)O[C@@]4(C(=O)O5)[C@]21O` (stereo not given in full), the “viability (% of control)” value is reported as 96.3%.
With `COc1c2occc2cc2ccc(=O)oc12` the “viability (% of control)” value was 94.3%.
For `CC(C)(C)c1[nH]cnc1/C=c1\[nH]c(=O)/c(=C/c2ccccc2)[nH]c1=O`, the Potency was 0.0833 µM (active).
With `C=CC(=O)N1CCCC(n2nc(-c3ccc(Oc4ccccc4)cc3)c3c(N)ncnc32)C1` (stereo not given) the Potency was 0.58 µM (active).
For `CC(C)CCC1(O)C(=O)C(C)(C)C(O[C@@H]2O[C@H](CO)[C@@H](O)[C@H](O)[C@H]2O)C(C)(C)C1O` (stereo not given in full), the “viability (% of control)” value was 87.2% [at 17.3 µM].
In the case of `O=C(O)C(Cc1cc(I)c(O)c(I)c1)c1ccccc1` (stereo not given), the “viability (% of control)” value is reported as 76.6%.
